Holding throughout (assay): NCI-60 one-dose screen, 48 h (100 = growth as untreated, 0 = no growth, -100 = all killed)
What all share (settings): 10 µM

Test [1] relates to K-562 leukemia.
In test [2] the test system is MALME-3M melanoma.
Test [3] deals with MDA-MB-231 breast.
Test [4] concerns RXF 393 renal.
In test [5] the test system is SF-268 CNS.
Test [6] deals with SF-295 CNS.
Test [7] concerns SF-539 CNS.
The test system of test [8] is UACC-257 melanoma.
The subject of test [9] is M14 melanoma.
The subject of test [10] is HCT-15 colon.
For test [11], the system named is HT29 colon.
Test [12] has as its system SNB-75 CNS.
Test [13] has as its system SNB-19 CNS.
Test [14] deals with U251 CNS.
Test [15] has as its system PC-3 prostate.
Test [16] deals with SK-MEL-5 melanoma.
Test [17] concerns UACC-62 melanoma.
For test [18], the system named is LOX IMVI melanoma.
The test system of test [19] is SK-MEL-28 melanoma.
In test [20] the test system is SK-MEL-2 melanoma.

The values that follow come from PubChem BioAssay (NCI).

This is part of a sample that, as a whole, favours compounds with a hit. Of some 83,000 tested, about 20% had one in any assay.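 How to read the values: 0–100, growth inhibition (40 = 60% inhibited); 0, no net growth; -100 to 0, cell death (-40 = 40% of starting cells died; -100 = all dead).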 Unmarked numbers belong to inactive results. Active and inactive are the calls of the source. How the source made its calls: active means growth percent below 10; inactive means the rest.

Take `c1ccc2c(-c3nc(N4CCOCC4)c4c5c(sc4n3)CCCCCC5)cccc2c1`: the growth in test [1] is 115%; in test [2], 97%; in test [3] it was 96.7%; in test [4], 95.9%; in test [5] it was 102%; in test [6], 98.1%. Besides, the growth in test [7] was 98.9%; in test [8], 110%; in test [9], 110%; in test [10] it was 100%; in [11], 101%; in [12] it was 85.2%. For the same molecule, the growth in [13] is 104%; in test [14] it was 91%; in test [15] it was 95%; in [16], 94%; in test [17], 96.6%; in test [18], 105%. Moreover, the values for the growth in [19] and in test [20] were 105% and 104%, respectively.

Take `COc1ccc(OC)c(NC(=O)c2sc3nc4c(cc3c2N)C(=O)CCC4)c1`: the growth is 61.7% in test [1]; 86.4% in test [2]; 86.9% in [3]; 85.4% in [4]; 110% in [5]; 80.9% in test [6]. In addition, the growth was 97.3% in test [7]; 93.5% in test [8]; 93.9% in test [9]; 80.6% in test [10]; 106% in [11]; 87.2% in test [12]. For the same molecule, the growth in test [13] is 82.2%; in test [14], 94.5%; in test [15], 80.4%; in [16], 66%; in [17] it was 75.3%; in [18] it was 90.8%. In addition, the growth is 83.7% in test [19] and 94.1% in test [20].

As for `COc1ccc(OC)c(/C=C/c2nnc(Nc3ccc(Cl)cc3)o2)c1`, the growth is 80.6% in [1]; 41.5% in [2]; 70.9% in test [3]; 56.3% in [4]; 76.5% in [5]; 46.9% in test [6]. Further, the growth is 90% in test [7]; 100% in [8]; 77.9% in test [9]; 98.3% in test [10]; 76.9% in [11]; 15.8% in [12]. The growth in test [13] was 84.9%; in test [14], 41.8%; in test [15], 74.9%; in [16] it was 69.8%; in [17], 75.8%; in test [18] it was 67.7%. The growth was 92.1% in [19] and 101% in test [20].

With `C#Cc1ccc(-n2c(/C=C/c3ccc(C(F)(F)F)cc3)nc3ncccc3c2=O)cc1`, the growth in [1] was 4.03% (active); in test [2] it was 39.1%; in [3], 56.9%; in test [4] it was -10.4% (active); in test [5] it was 31.4%; in [6] it was 32.6%. The growth was 45.2% in [7]; 29% in test [8]; 10.7% in [9]; 22.3% in test [10]; 0.334% (active) in test [11]; 25.7% in [12]. In addition, the growth is 68% in test [13]; 39.2% in test [14]; 29.4% in [15]; -73.6% (active) in test [16]; 17% in test [17]; -18% (active) in [18]. Moreover, the figures for the growth in [19] and in [20] were 33.3% and -37.1% (active), respectively.

Take `COc1cc(-c2cc(/C=C3\C(=O)Nc4cc(Cl)ccc43)[nH]n2)cc(OC)c1OC`: the growth in test [1] was 23.4%; in [2], -22.9% (active); in test [3] it was 34.2%; in [4], 75.3%; in test [5], 56.7%; in [6], 32.6%. Also, the growth in [7] was 48.9%; in test [8], 78%; in [9], 19.6%; in test [10] it was 13.6%; in test [11] it was 28.3%; in test [12], -5.23% (active). The growth in test [13] is 46.7%; in test [14] it was 40.4%; in test [15], 4.7% (active); in test [16], -49.5% (active); in [17], -51.5% (active); in [18] it was 6.79% (active). Besides, the growth is 19.9% in [19] and 51.9% in [20].

Regarding `ClCC#CCSc1ncnc2c1ncn2CC#CCCl`, the growth in test [1] is 17.5%; in test [2] it was -46.3% (active); in test [3], 20.2%; in [4], -65.9% (active); in test [5] it was -22.4% (active); in test [6], 8.11% (active). The growth in test [7] is 26%; in test [8], 55%; in [9], 2.78% (active); in [10], 30.1%; in test [11] it was 17.7%; in [12], -57.5% (active). For the same molecule, the growth in test [13] is 13.2%; in test [14], 0.284% (active); in test [15] it was 32.3%; in test [16], 9.62% (active); in [17], 19.2%; in test [18], -35.5% (active). Also, the growth in test [19] is 39.5%; in [20], 41.1%.

As to `Cc1ccc(NC(=O)Nc2nc3ccccc3s2)cc1NC(=O)Nc1nc2ccccc2s1`, the growth in test [1] was 83.8%; in test [2] it was 90.6%; in test [3], 82.4%; in test [4], 94.7%; in [5] it was 91.5%; in test [6] it was 101%. The growth in [7] is 74.6%; in [8], 10.5%; in [9], 90.3%; in test [10], 72.9%; in test [11], 90.1%; in test [12], 61.5%. The growth in test [13] is 92%; in test [14], 77.2%; in [15], 44.5%; in test [16], 79.6%; in test [17], 86.6%; in [18], 91.7%. The growth in test [19] is 101%; in [20] it was 98.5%.

For `N=C(N)c1ccc(-c2ccc(-c3ccccc3)o2)nc1`, the growth in test [1] was 30.2%; in [2], 91.9%; in test [3] it was 50.2%; in [4], 106%; in test [5], 91.2%; in test [6], 81%. The growth in [7] is 92%; in test [8], 94.6%; in [9], 97.9%; in test [10], 81.1%; in test [11] it was 19.3%; in [12] it was 38.5%. In addition, the growth in [13] is 82.7%; in test [14], 83.6%; in [15], 71.7%; in test [16], 86.1%; in [17], 103%; in test [18] it was 83.4%. Further, the growth in [19] is 96.2%; in test [20], 109%.
